Screens deposited in PubChem by Broad Institute.
HIV Env fusion: inhibitors of HIV-1 Env-driven cell-cell fusion, primary screen, HeLa-JRFL effector, CEM21 target cells, luciferase; inhibition, % at 12.3 µM; actives 1.1% (n = 360,000);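 active means mean replicate inhibition score of at least 50 and every replicate individually at or above 50; inconclusive means only one of the two criteria met; inactive means mean below 50 and not all replicates reaching 50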;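 further: 0% = plate neutral controls and 100% = maraviroc near 300 nM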
PGC1a acetyl inh: inhibitors of PGC1a acetylation signal, primary screen, cell-based, U2OS, AlphaScreen, inhibitor mode. AlphaScreen anti-acetyl-lysine; with virally co-expressed GCN5 acetyltransferase. inhibition, % at 15.6 µM. actives 0.17% (n = 350,000). AID 651687, 2012;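 active means every replicate shows inhibition of at least 40%; inconclusive means mean inhibition at least 40% but some replicate below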;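 further: 0% = neutral control wells and 100% = positive control wells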
CFTR F508del cor: F508del CFTR correction, initial screen, CFBE line, single point. actives 0.36% (n = 350,000). CFBE cells, YFP halide quenching; stimulated with forskolin plus potentiator P3; % fluorescence drop versus neutral controls. activity (quench increase), % at 7.58 µM. AID 720511, 2013;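 active means mean added fluorescence quench of at least 8% versus neutral control, with both replicates also reaching 8%; inconclusive means only one of the mean or replicate conditions met; inactive means mean below 8% and not both replicates reaching 8%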;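 further: cells transiently co-express mutant CFTR-F508del with the halide-sensitive YFP; corrector assay measuring rescue of mutant channel to the surface after 24 h compound exposure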
PAX8 reporter: inhibitors of PAX8-driven TPO luciferase reporter, primary screen, RMG-I cells, single concentration; actives 1.2% (n = 360,000); inhibition, % at 12.6 µM; SteadyGlo, 24 h;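 active means mean replicate inhibition at least 60% with every replicate also reaching 60%; inconclusive means only one of the two criteria is met; inactive means mean below 60% and not all replicates reaching 60%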;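 further: luciferase light reporting Pax8 driven TPO promoter activity; plate controls were median of neutral control wells for no effect and mitoxantrone controls for full effect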
EWS-Fli block: EWS/Fli-driven NR0B1 reporter inhibitors, primary screen, A673 cells, NR0B1 luciferase, luminescence, MLPCN library | inhibition, % at 12.6 µM | AID 651661, 2012 | actives 0.67% (n = 350,000) | viability-normalised;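 active means mean inhibition of at least 50% after viability correction, with every replicate also passing that limit; inconclusive means mean reaches 50% but only one of two replicates passes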;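 further: firefly luciferase signal divided by Alamar Blue viability fluorescence both relative to DMSO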
INS-1E GSIS act: GLuc luminescence reporter in INS-1E cells, primary screen for activators of glucose-dependent secretion of insulin; INS-1E GLuc reporter insulin secretion, 2-3 h; activation, % at 16.6 µM; actives 0.61% (n = 370,000);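 active means lowest replicate activation of at least 40%, so every replicate reaches that level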;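 further: 0% = median of neutral control wells and 100% = median of IBMX positive control wells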
The depositor's hits bear a star; ? = inconclusive; / = no result given; [ ] = remark or other dose. Rows were chosen to be rich in hits. Some 2.7% of all compounds tested hit in one or more screens of this group.

SMILES	HIV Env fusion	PGC1a acetyl inh	CFTR F508del cor	PAX8 reporter	EWS-Fli block	INS-1E GSIS act
CC(C)NC(=O)N(C)C[C@H]1OCCCC[C@@H](C)Oc2ccc(NS(=O)(=O)c3cccs3)cc2C(=O)N([C@H](C)CO)C[C@H]1C	-15[16.7 µM]	3	-1	1	3	-11
CC[C@@]1(C(=O)OC)N[C@H](CN(C)C(=O)COc2ccccc2)[C@@H]2C(=O)N(Cc3ccccc3)C(=O)[C@@H]21	69*	/	-1	-8	2	-23
COc1ccc2c3c(n(C)c2c1)[C@@H](CO)N(Cc1cc(F)ccc1F)CC31CCN(C(=O)C2CC2)CC1	/	-22	0	29	10	-11
C[C@H]1CN([C@@H](C)CO)C(=O)c2cc(NC(=O)Nc3ccc(C(F)(F)F)cc3)ccc2O[C@H]1CN(C)Cc1ccncc1	/	7	0	21	23	/
CN(C)CCCN(C(=O)c1ccc(Cl)s1)c1nc2cc3c(cc2s1)OCO3	-5	-9	1	-3	57*	-30
CO[C@H]1CN(C)C(=O)c2cc(NC(=O)C3CCOCC3)ccc2OC[C@H](C)N(Cc2nccs2)C[C@H]1C	74*	-5	3	12	1	-1
N#Cc1ccc(-c2ccc3c(c2)[C@H]2[C@H](CCN2C(=O)C2CCCCC2)[C@H](CO)N3)cc1	/	-4	1	21	4	7
C[C@H](O)C#Cc1ccc2c(c1)O[C@@H](CN(C)Cc1ccccc1)[C@H](C)CN([C@H](C)CO)S2(=O)=O	-14[16.7 µM]	4	-4	/	7	-1
FC(F)(F)c1cccc(NC(=S)Nc2ccc(Cl)c(Cl)c2)c1	13	9	-1	1	5	-36
COc1ccc(-c2ccnc(-c3ccc(O)cc3)n2)cc1	-8	-5	11*	-28	29	17
COC1=C(Nc2ccccc2OC)C(=O)c2ccccc2C1=O	3	12	2	10	-17	4
CCS(=O)(=O)c1ncc(Cl)c(C(=O)Nc2ccc(C)cc2)n1	17	/	-12	100*	65*	63*
C[C@H]1CN([C@@H](C)CO)C(=O)c2cc(NC(=O)Nc3ccc4c(c3)OCO4)ccc2O[C@H]1CN(C)S(=O)(=O)c1cccs1	57*[16.7 µM]	-2	0	/	-6	-6
C[C@H](CO)N1C[C@H](C)[C@H](CN(C)Cc2ccc(C(=O)O)cc2)Oc2ccc(NC(=O)C3CCCCC3)cc2CC1=O	-2[16.7 µM]	11	3	-31	-2	16
CSc1nsc(SC)c1NC(=O)Nc1ccccc1C	-7	103*	0	15	-3	3
CC[N+]1(C)CCC(=C2c3ccccc3CC(=O)c3sccc32)CC1 (configuration not stated)	-16	10	/	/	/	/
CN(C)CC(=O)Nc1ccc2c(c1)[C@@H]1C[C@H](CC(=O)NCCN3CCCCC3)O[C@H](CO)[C@@H]1O2	-12[16.7 µM]	6	3	-4	-10	24
C[C@@H]1CCCCO[C@H](CN(C)Cc2ccc(C(F)(F)F)cc2)[C@H](C)CN([C@@H](C)CO)C(=O)c2cc(NC(=O)NC3CCCCC3)ccc2O1	33[16.7 µM]	-52	-1	32	49	-13
Cc1noc(C)c1S(=O)(=O)NC(=O)C1(C)CCN1C(=O)C1(c2ccc(Cl)cc2)CCC1 (configuration not stated)	-8	5	2	10	11	55*
CCCNC(=O)N1CC2(CN(CC3CCCCC3)C2)c2c(n(C)c3cc(OC)ccc23)[C@@H]1CO	/	9	2	/	3	10
CCOc1ccc(/C=C2\CCC(C3CCCC3)C2=O)cc1OC (configuration not stated)	-1	/	-2	-47	-65	3
O=C(CSCc1ccc([N+](=O)[O-])cc1)NC1CC1	-4	/	/	4	83*	-3
NC(=S)n1[nH]c(-c2ccc([N+](=O)[O-])cc2)c(N=Nc2cccc([N+](=O)[O-])c2)c1=O	63*	-13	3	-1	25	2
COc1ccc(CNCCC(c2ccc(OC(C)C)cc2)c2ccccc2OC)cc1 (configuration not stated)	?	/	-1	68*	48	5
C[C@H]1CCCCO[C@@H](CN(C)C(=O)C2CCCCC2)[C@@H](C)CN([C@@H](C)CO)C(=O)c2cc(N(C)C)ccc2O1	10[16.7 µM]	-2	2	12	0	-6
SMILES	HIV Env fusion	PGC1a acetyl inh	CFTR F508del cor	PAX8 reporter	EWS-Fli block	INS-1E GSIS act
CCOC(=O)c1c(CS(=O)(=O)c2ccccc2)n(C)c2cc(Br)c(O)c(CN(C)C)c12	67*	-22	-1	16	13	1
Cc1noc(C)c1NC(=O)Nc1ccc2c(c1)C(=O)N([C@@H](C)CO)C[C@@H](C)[C@H](CN(C)CC1CCCCC1)OCCCC[C@H](C)O2	16[16.7 µM]	/	-2	/	-2	24
O=C(CCl)N(c1ccccc1)c1ccccc1	36	/	-1	?	40	22
CO[C@H]1CN(C)C(=O)c2cc(NC(=O)c3cccc(F)c3)ccc2OC[C@H](C)NC[C@H]1C	/	-10	4	/	0	3
O=S(=O)(c1ccc(N=C2NN=C(c3cc(F)ccc3F)CS2)cc1)N1CCOCC1	?	-6	1	90*	37	-12
Cc1ccc2c(c1)nnn2C1CCN(S(=O)(=O)c2ccc(C(=O)N3C(C)CCCC3C)cc2)CC1 (configuration not stated)	67*	1	/	/	/	/
CCc1ccc(C(O)c2ncc(-c3cccc(F)c3)[nH]2)cc1 (configuration not stated)	16	-2	0	-27	-17	-7
C=C(C)CN(CC)c1nc(N)c2c(N)nc3c(c2c1C#N)CC(=O)N3C12CC3CC(CC(C3)C1)C2	80*	/	/	32	/	-26
CCOc1ccc(NC(=O)c2ccccc2NC(=O)CN(C)CC(=O)Nc2ccc(C)cc2)cc1	/	-1	/	/	/	/
CC(C)C[C@H]1CN([C@@H](Cc2ccc(O)cc2)CN2CCC[C@H]2CN2C(=O)C(=O)NC[C@@H]2Cc2ccccc2)C(=O)C(=O)N1CC1CCCCC1	14	/	8.4*	-5	24	-8
O=C(N/N=C\c1ccc(CNS(=O)(=O)c2ccc(Cl)cc2)o1)C(=O)Nc1ccc(Oc2ccccc2)cc1	/	/	/	/	/	58*
CCCc1nn(-c2cc(Cl)ccc2OC)c2c1C(=O)CCC2	19	-3	-1	18	-1	40
COCc1cn([C@@H]2C[C@@H]3O[C@@H](CO)CC[C@@H]3O[C@@H]2CCc2ccc(-c3ccc(OC)cc3)cc2)nn1	/	-3	2	-9	-5	/
CCN(CC)CCCNc1nc2cc(OC)c(OC)cc2c2nc(-c3ccccc3)nn12	-35	2	/	-15	/	-12
